# Test results taken from PubChem BioAssay (Tox21).
# Records with an inconclusive call do not appear. The source made the active and inactive calls. The call rests on the fitted dose curve; in most records, active means well fitted curve in the direction sought with a large enough effect in the repeat runs; inconclusive means weak or mixed curves; inactive means no such curve, though single readings can be large; an effect the other way counts as inactive or inconclusive.
# Target: Aryl hydrocarbon receptor (Homo sapiens) (UniProt P35869)
# Assay: qHTS assay to identify small molecule that activate the aryl hydrocarbon receptor (AhR) signaling pathway (AID 743085); further: nearly all actives have a fitted effect of over 15% in size;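 on activation: HG2L7.5c1 human HepG2 liver cells with stably integrated DRE-driven firefly reporter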
# Conditions: HepG2 AhR-luc (HG2L7.5c1), luciferase, 24 h; series mostly up to 70.3 µM; activation: at the top concentration
# Procedure, shortened: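 Measured in HG2L7.5c1 cells: CellTiter-Fluor signal (30 min incubation, 37C) for viability, then luciferase luminescence (30 min, room temperature). Compound contact time was 24 h at 37C, following a 5 h pre-incubation.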
# On the % scale 0 is the no-effect control and ±100 the full control effect; potency means the concentration at half of the fitted maximal effect.
# Sequence of Aryl hydrocarbon receptor (Homo sapiens) (P35869 whole entry, looked up): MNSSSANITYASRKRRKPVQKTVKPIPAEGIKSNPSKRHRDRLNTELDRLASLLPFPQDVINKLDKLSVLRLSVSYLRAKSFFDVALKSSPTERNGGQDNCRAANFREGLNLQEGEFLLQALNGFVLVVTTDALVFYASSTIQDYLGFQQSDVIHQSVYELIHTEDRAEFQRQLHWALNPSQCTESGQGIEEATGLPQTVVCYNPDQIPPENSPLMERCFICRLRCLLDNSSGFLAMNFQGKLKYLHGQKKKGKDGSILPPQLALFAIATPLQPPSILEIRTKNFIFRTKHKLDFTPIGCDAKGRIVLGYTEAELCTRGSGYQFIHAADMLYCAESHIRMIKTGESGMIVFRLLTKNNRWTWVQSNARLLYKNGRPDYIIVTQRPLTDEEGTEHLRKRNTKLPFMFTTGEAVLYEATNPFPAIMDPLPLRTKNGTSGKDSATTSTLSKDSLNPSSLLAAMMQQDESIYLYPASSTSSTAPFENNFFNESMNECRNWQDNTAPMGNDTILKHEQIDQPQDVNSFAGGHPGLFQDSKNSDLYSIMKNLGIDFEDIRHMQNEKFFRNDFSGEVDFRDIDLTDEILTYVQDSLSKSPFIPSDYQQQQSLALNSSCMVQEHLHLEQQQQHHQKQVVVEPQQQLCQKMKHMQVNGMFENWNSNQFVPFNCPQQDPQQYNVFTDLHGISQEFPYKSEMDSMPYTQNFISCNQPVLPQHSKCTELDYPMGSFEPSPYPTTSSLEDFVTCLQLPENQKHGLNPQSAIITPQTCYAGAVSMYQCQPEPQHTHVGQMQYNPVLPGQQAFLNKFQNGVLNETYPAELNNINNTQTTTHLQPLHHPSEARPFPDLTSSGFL
Compound,activation,Potency
CC(CC(c1ccccc1)c1ccccc1)NC(C)(C)C (stereo not given),-1.66% (inactive),–
CN1CCN(CCC=C2c3ccccc3Sc3ccc(S(=O)(=O)N(C)C)cc32)CC1,1.15% (inactive),–
CN(C)CCOc1ccccc1Cc1ccccc1 (tested in a mixture with another compound),6.26% (inactive),–
CCC(=O)OCC(=O)[C@@]1(OC(=O)CC)[C@@H](C)C[C@H]2[C@@H]3CCC4=CC(=O)C=C[C@]4(C)[C@@]3(F)[C@@H](O)C[C@@]21C,13.2% (inactive),–
CN1CCC(CN2c3ccccc3Sc3ccccc32)C1 (stereo not given),0.14% (inactive),–
CCOC(=O)CN[C@@H](C(=O)N1CC[C@H]1C(=O)NCc1ccc(/C(N)=N/O)cc1)C1CCCCC1,-2.79% (inactive),–
CN1CCN(C2=Nc3ccccc3Cc3ccccc32)CC1,-1.02% (inactive),–
CC(C)(C)C1(O)CCN2CC3c4ccccc4CCc4cccc(c43)C2C1 (stereo not given),7.23% (inactive),–
O=C(O[C@H]1CN2CCC1CC2)N1CCc2ccccc2[C@@H]1c1ccccc1,-3.04% (inactive),–
C=C[C@]1(C)C[C@@H](OC(=O)CSC(C)(C)CNC(=O)[C@H](N)C(C)C)[C@]2(C)[C@H](C)CC[C@]3(CCC(=O)[C@H]32)[C@@H](C)[C@@H]1O,5% (inactive),–
CC#CCC(C)[C@H](O)/C=C/[C@@H]1[C@H]2C/C(=C/CCCC(=O)O)C[C@H]2C[C@H]1O (stereo not given in full),11.4% (inactive),–
O=C1CSC2(CCN(CCCN3c4ccccc4Sc4ccc(Cl)cc43)CC2)N1,–,13.3 µM (active)
C/C=C(/CC[C@@H](C)[C@H]1CC[C@H]2C3=CC[C@H]4[C@H](C)[C@@H](O)CC[C@]4(C)[C@H]3CC[C@]12C)C(C)C,-1.7% (inactive),–
C=C[C@]1(C)C[C@@H](OC(=O)CSCCN(CC)CC)[C@]2(C)[C@H](C)CC[C@]3(CCC(=O)[C@H]32)[C@@H](C)[C@@H]1O,-0.628% (inactive),–
CN1CCCC(CN2c3ccccc3Sc3ccccc32)C1 (stereo not given),-3.46% (inactive),–
CCN(CC)CCOc1ccc(-c2nc3cc(Cl)ccc3s2)cc1,–,8.41 µM (active)

Compound,activation,Potency
CCC(=O)OCC(=O)[C@@]1(OC(=O)CC)[C@H](C)C[C@H]2[C@@H]3CCC4=CC(=O)C=C[C@]4(C)[C@@]3(F)[C@@H](O)C[C@@]21C,7.09% (inactive),–
O=C(CCCN1CCC(C(=O)c2ccc(F)cc2)CC1)c1ccc(F)cc1,0.421% (inactive),–
CCOc1ccc(N=C(C)Nc2ccc(OCC)cc2)cc1,2.77% (inactive),–
CCCCC(=O)OCC(=O)[C@]1(O)Cc2c(O)c3c(c(O)c2[C@@H](O[C@H]2C[C@H](NC(=O)C(F)(F)F)[C@H](O)[C@H](C)O2)C1)C(=O)c1c(OC)cccc1C3=O,2.14% (inactive),–
CCc1ccc2c(c1)N(CC(C)CN(C)C)c1ccccc1S2 (stereo not given),4.75% (inactive),–
O=C(OCCO)c1ccccc1O,-3.16% (inactive),–
C=C1C(=C/C=C2\CCC[C@]3(C)[C@@H]([C@H](C)CCCC(C)(C)O)CC[C@@H]23)C[C@@H](O)C[C@@H]1O,–,10.6 µM (active)
CC(=O)[C@@]1(O)CC[C@H]2[C@@H]3C=C(Cl)C4=CC(=O)CC[C@]4(C)[C@H]3CC[C@@]21C,-1.57% (inactive),–
COc1ccc(CNCC(O)COc2ccc3[nH]c(=O)ccc3c2)cc1OC (stereo not given),-0.341% (inactive),–
N#Cc1ccc2c(c1)N(CCCN1CCC(O)CC1)c1ccccc1S2,6.4% (inactive),–
O=C(O)c1c(Cl)c(Cl)c(Cl)c(Cl)c1-c1c2cc(I)c(=O)c(I)c-2oc2c(I)c(O)c(I)cc12,–,6.68 µM (active)
C[C@]12C=CC(=O)N[C@@H]1CC[C@@H]1[C@@H]2CC[C@]2(C)[C@@H](C(=O)Nc3cc(C(F)(F)F)ccc3C(F)(F)F)CC[C@@H]12,0.239% (inactive),–
CCCCCCCN(CC)CCCC(O)c1ccc(NS(C)(=O)=O)cc1 (stereo not given),-0.0518% (inactive),–
CN(C)CCCN1c2ccccc2C(C)(C)c2ccccc21,-0.0594% (inactive),–
O=C(CCCN1CCC(n2c(=S)[nH]c3ccccc32)CC1)c1ccc(F)cc1,–,11.9 µM (active)

# Tested on: not listed separately
# Assay: qHTS assay to identify small molecule that activate the aryl hydrocarbon receptor (AhR) signaling pathway - cell viability counter screen (AID 743086); further: nearly all actives have a fitted effect of over 45% in size;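 on viability change, negative = cytotoxic: HepG2 liver cells carrying the AhR DRE luciferase reporter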
# Conditions: HepG2-AhR-luc viability, CellTiter-Fluor, 24 h; series mostly up to 70.3 µM; viability change, negative = cytotoxic: at the top concentration
# Procedure, shortened: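 HepG2-AhR-luc (HG2L7.5c1) cells, 4000/well, were preincubated 5 h at 37C, exposed to compound in qHTS format for 24 hr at 37C, then given CellTiter-Fluor for 30 min; viability was read as fluorescence in the reporter wells.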
Compound,"viability change, negative = cytotoxic",Potency
CC(CC(c1ccccc1)c1ccccc1)NC(C)(C)C (stereo not given),-10.2% (inactive),–
CN(C)CCOc1ccccc1Cc1ccccc1 (tested in a mixture with another compound),-6.98% (inactive),–
CCC(=O)OCC(=O)[C@@]1(OC(=O)CC)[C@@H](C)C[C@H]2[C@@H]3CCC4=CC(=O)C=C[C@]4(C)[C@@]3(F)[C@@H](O)C[C@@]21C,0.559% (inactive),–
CN1CCN(C2=Nc3ccccc3Cc3ccccc32)CC1,-13.4% (inactive),–
C=C[C@]1(C)C[C@@H](OC(=O)CSC(C)(C)CNC(=O)[C@H](N)C(C)C)[C@]2(C)[C@H](C)CC[C@]3(CCC(=O)[C@H]32)[C@@H](C)[C@@H]1O,–,3.76 µM (active)
C/C=C(/CC[C@@H](C)[C@H]1CC[C@H]2C3=CC[C@H]4[C@H](C)[C@@H](O)CC[C@]4(C)[C@H]3CC[C@]12C)C(C)C,7.95% (inactive),–
CN1CCCC(CN2c3ccccc3Sc3ccccc32)C1 (stereo not given),-28.7% (inactive),–
CCC(=O)OCC(=O)[C@@]1(OC(=O)CC)[C@H](C)C[C@H]2[C@@H]3CCC4=CC(=O)C=C[C@]4(C)[C@@]3(F)[C@@H](O)C[C@@]21C,-2.69% (inactive),–
O=C(CCCN1CCC(C(=O)c2ccc(F)cc2)CC1)c1ccc(F)cc1,-1.76% (inactive),–
CNC(C)CCC=C(C)C (stereo not given),-0.163% (inactive),–
CCOc1ccc(N=C(C)Nc2ccc(OCC)cc2)cc1,-11.1% (inactive),–
CCCCCCCCCCCCCCCC(=O)O[C@@H]1CC(C)=C(/C=C/C(C)=C/C=C/C(C)=C/C=C/C=C(C)/C=C/C=C(C)/C=C/C2=C(C)C[C@@H](OC(=O)CCCCCCCCCCCCCCC)CC2(C)C)C(C)(C)C1,-0.871% (inactive),–
O=C(OCCO)c1ccccc1O,-14.9% (inactive),–
C=C1C(=C/C=C2\CCC[C@]3(C)[C@@H]([C@H](C)CCCC(C)(C)O)CC[C@@H]23)C[C@@H](O)C[C@@H]1O,-12.6% (inactive),–
CC(=O)[C@@]1(O)CC[C@H]2[C@@H]3C=C(Cl)C4=CC(=O)CC[C@]4(C)[C@H]3CC[C@@]21C,3.56% (inactive),–
COc1ccc(CNCC(O)COc2ccc3[nH]c(=O)ccc3c2)cc1OC (stereo not given),-24.8% (inactive),–
O=C(O)c1c(Cl)c(Cl)c(Cl)c(Cl)c1-c1c2cc(I)c(=O)c(I)c-2oc2c(I)c(O)c(I)cc12,–,23.7 µM (active)
C[C@]12C=CC(=O)N[C@@H]1CC[C@@H]1[C@@H]2CC[C@]2(C)[C@@H](C(=O)Nc3cc(C(F)(F)F)ccc3C(F)(F)F)CC[C@@H]12,12.5% (inactive),–
O=C(CCCN1CCC(n2c(=S)[nH]c3ccccc32)CC1)c1ccc(F)cc1,-15.4% (inactive),–
